Data as given in PubChem BioAssay (EPA / NIEHS).
Several values for one entry are separate records, joined by “and”; a condition that tells them apart may be missing. Equal values may be shown once. Results filed as inconclusive are left out. Activity calls are given as the source filed them. The calls were made as follows, unless noted: active = hit-call score of the fitted dose curve at least 0.9, where 1 is the maximum; inconclusive = response in the unintended direction; inactive = score below 0.9.

Columns and labels:
[1] = molecular target: Nucleoli Translocation, AR (gene 367) (UniProt P10275); assay: UPITT_HCI_U2OS_AR_TIF2_Nucleoli_Antagonist: University of Pittsburgh U2OS Androgen Receptor-Transcriptional Intermediary Factor 2 (AR-TIF2) Antagonism High Content Imaging Assay for Nucleoli Translocation (AID 2283997)
How it was run: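 U2OS cells co-expressing red-fluorescent-tagged human AR and green-fluorescent-tagged TIF2, imaged by high-content microscopy for nucleolar red fluorescence. Antagonist mode against DHT; primary screen at 20 uM final (0.2% DMSO).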

[2] = molecular target: Nucleoli Translocation, AR (gene 367) (UniProt P10275); assay: UPITT_HCI_U2OS_AR_TIF2_Nucleoli_Agonist: University of Pittsburgh U2OS Androgen Receptor-Transcriptional Intermediary Factor 2 (AR-TIF2) Agonism High Content Imaging Assay for Nucleoli Translocation (AID 2283998)
How it was run: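 Red-tagged human androgen receptor co-expressed with GFP-tagged TIF2 serves as the binding reporter. Primary testing used 20 uM final (0.2% DMSO); follow-up dose response covered 0.195 to 50 uM final (0.5% DMSO).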

[3] = molecular target: Ratio of Nucleoli Translocation and Cytoplasm, AR (gene 367) (UniProt P10275); assay: UPITT_HCI_U2OS_AR_TIF2_Nucleoli_Cytoplasm_Ratio_Antagonist: University of Pittsburgh U2OS Androgen Receptor-Transcriptional Intermediary Factor 2 (AR-TIF2) Antagonism High Content Imaging Assay for Ratio of Nucleoli Translocation and Cytoplasm (AID 2283999);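 also: antagonists lower the DHT-driven ratio of nucleolar to cytoplasmic red signal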
How it was run: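 Human osteosarcoma U2OS line, AR fused to RFP, coactivator TIF2 fused to GFP. Cpds 20 uM final, 0.2% DMSO (screen); 0.195–50 uM final, 0.5% DMSO (CRC). Endpoint: nucleoli/cytoplasm red signal ratio, DHT as baseline, loss-of-signal antagonist mode.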

[4] = CCTE_Simmons_MITO_max_resp_rate: CCTE's HepG2 Seahorse XF Respirometric Screening Assay at Maximal Respiratory State [uncoupled], Simmons Lab (AID 2284002; active = hit-call score of the fitted dose curve at least 0.9, where 1 is the maximum; inactive = score below 0.9); details: actives raise or lower the signal
How it was run: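 Maximal respiration in HepG2 cells is recorded as OCR by Seahorse XF following FCCP injection. Compounds span 125 nM–100 uM final; activity is called in either direction against DMSO.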

[5] = CCTE_Shafer_MEA_acute_spike_number: CCTE's Neural Acute Assay for Total Number of Spikes, Shafer Lab (AID 2284008; active = hit-call score of the fitted dose curve at least 0.9, where 1 is the maximum; inactive = score below 0.9;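 as to AC50: curve fitted for decrease in spike count so AC50 reflects inhibitors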)
How it was run: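 Cortical neurons from rat, matured to DIV 13 or 15 on microelectrode arrays, are recorded at 37 C before and during 40-min exposure to 0.03-40 uM compound. Wells need >/= 10 active electrodes.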

[6] = molecular target: Ratio of Nucleoli Translocation and Cytoplasm, AR (gene 367) (UniProt P10275); assay: UPITT_HCI_U2OS_AR_TIF2_Nucleoli_Cytoplasm_Ratio_Agonist: University of Pittsburgh U2OS Androgen Receptor-Transcriptional Intermediary Factor 2 (AR-TIF2) Agonism High Content Imaging Assay for Ratio of Nucleoli Translocation and Cytoplasm (AID 2284000);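 also: hits raise the red nucleolar to cytoplasm ratio above vehicle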
How it was run: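 U2OS cells expressing RFP-tagged human AR and GFP-tagged TIF2; high-content imaging ratio of nucleolar to cytoplasmic red fluorescence, fitted as gain of signal vs DMSO. Single point at 20 uM final (0.2% DMSO); concentration-response 0.195-50 uM final (0.5% DMSO).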

DIO1 (gene 1733) = assay: CCTE_GLTED_hDIO1: CCTE's human Deiodinase 1 (DIO1) Inhibition Assay, Great Lakes Toxicology and Ecology Division (GLTED) Lab (AID 2283987);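 also: isolated human DIO1 enzyme in a cell-free setup rather than cells; enzyme activity read as free iodide liberated from substrate via Sandell-Kolthoff colorimetry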
How it was run: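 Cell-free hDIO1 assay, triplicate plates. Absorbance of the Sandell-Kolthoff reaction reports enzyme-liberated iodide; iodinated chemicals or nitrite, iron and thiocyanate may interfere.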

[7] = CCTE_Harrill_HTTr_Apoptosis_PRF_DMEM_6hr: (Pilot) CCTE's 6-hour Apoptosis Assessment for the High-Throughput Transcriptomics (HTTr) Platform, in MCF-7 cells cultured phenol red-free DMEM + 10% charcoal-stripped fetal bovine serum, Harrill Lab (AID 2283984; active = hit-call score of the fitted dose curve at least 0.9, where 1 is the maximum; inactive = score below 0.9)
How it was run: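 MCF-7 cells in phenol red-free DMEM + 10% charcoal-stripped FBS, eight-point dilution series, 6 h exposure. Caspase-3/7 activation imaged by high-content imaging with CellEvent Caspase 3/7 Green; bidirectional fit versus DMSO baseline.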

[8] = CCTE_Harrill_HTTr_Apoptosis_PRF_DMEM_12hr: (Pilot) CCTE's 12-hour Apoptosis Assessment for the High-Throughput Transcriptomics (HTTr) Platform, in MCF-7 cells cultured in phenol red-free DMEM + 10% charcoal-stripped fetal bovine serum, Harrill Lab (AID 2283985; active = hit-call score of the fitted dose curve at least 0.9, where 1 is the maximum; inactive = score below 0.9)
How it was run: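 MCF-7 cells in phenol red-free DMEM with 10% charcoal-stripped FBS, eight-point dilution series, 12 h exposure. Caspase-3/7 activation imaged by high content imaging with CellEvent Green reagent; bidirectional fit vs DMSO.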

[9] = CCTE_Harrill_HTTr_Apoptosis_PRF_DMEM_24hr: (Pilot) CCTE's 24-hour Apoptosis Assessment for the High-Throughput Transcriptomics (HTTr) Platform, in MCF-7 cells cultured in phenol red-free DMEM + 10% charcoal-stripped fetal bovine serum, Harrill Lab (AID 2283986; active = hit-call score of the fitted dose curve at least 0.9, where 1 is the maximum; inactive = score below 0.9)
How it was run: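 MCF-7 cells in phenol red-free DMEM with 10% charcoal-stripped FBS, exposed 24 h across an eight-point dilution series. Caspase-3/7 activation imaged with CellEvent Green by high content imaging; bidirectional fitting against DMSO.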

Nucleoli Translocation, AR (gene 367), sequence (P10275 whole entry, looked up): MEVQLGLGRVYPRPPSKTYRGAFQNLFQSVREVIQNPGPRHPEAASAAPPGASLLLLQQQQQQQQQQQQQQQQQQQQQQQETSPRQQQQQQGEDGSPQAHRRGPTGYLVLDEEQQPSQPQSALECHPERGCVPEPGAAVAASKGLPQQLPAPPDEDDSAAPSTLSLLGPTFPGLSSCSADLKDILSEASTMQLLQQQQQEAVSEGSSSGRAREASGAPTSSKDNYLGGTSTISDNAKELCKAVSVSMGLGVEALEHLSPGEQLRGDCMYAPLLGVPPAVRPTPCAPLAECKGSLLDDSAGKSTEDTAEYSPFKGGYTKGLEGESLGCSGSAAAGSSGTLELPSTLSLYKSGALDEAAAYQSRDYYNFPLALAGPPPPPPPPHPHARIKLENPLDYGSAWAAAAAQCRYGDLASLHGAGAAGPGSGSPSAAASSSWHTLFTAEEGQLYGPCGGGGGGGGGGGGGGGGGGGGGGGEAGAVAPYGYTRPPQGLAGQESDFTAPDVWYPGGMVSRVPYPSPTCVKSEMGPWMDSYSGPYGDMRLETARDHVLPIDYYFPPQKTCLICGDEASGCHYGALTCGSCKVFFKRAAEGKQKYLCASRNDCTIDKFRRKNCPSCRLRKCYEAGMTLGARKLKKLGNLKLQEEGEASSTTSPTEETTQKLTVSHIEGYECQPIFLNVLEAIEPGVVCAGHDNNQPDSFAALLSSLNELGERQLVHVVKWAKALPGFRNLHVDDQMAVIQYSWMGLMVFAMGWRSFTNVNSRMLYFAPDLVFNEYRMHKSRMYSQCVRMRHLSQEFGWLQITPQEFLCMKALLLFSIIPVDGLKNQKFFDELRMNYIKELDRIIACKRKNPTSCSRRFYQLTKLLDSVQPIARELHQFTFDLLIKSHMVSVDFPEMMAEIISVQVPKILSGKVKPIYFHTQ
Ratio of Nucleoli Translocation and Cytoplasm, AR (gene 367), sequence (P10275 whole entry, looked up, the tested form may be a part): as the sequence (P10275 whole entry, looked up) above

## N#CSCSC#N
[1]
  AC50: 16.5 µM (active)
[2]
  outcome: inactive
[3]
  AC50: 12.7 µM (active)
[4]
  AC50: 50 µM (active)
[5]
  outcome: inactive

## CCOC(=O)COc1cc(-c2nn(C)c(OC(F)F)c2Cl)c(F)cc1Cl
[1]
  outcome: inactive
[2]
  outcome: inactive
[6]
  outcome: inactive

## CCCOCC(=Nc1ccc(Cl)cc1C(F)(F)F)n1ccnc1
DIO1 (gene 1733)
  AC50: 16.2 µM (active)
[4]
  AC50: 15.4 µM (active)
[5]
  AC50: 0.568 µM (active)

## COP(=O)(OC)SCn1c(=O)oc2cc(Cl)cnc21
[1]
  outcome: inactive
[2]
  outcome: inactive
[3]
  outcome: inactive
[6]
  outcome: inactive

## CCCSP(=O)(OCC)SCCC
[1]
  outcome: inactive
[2]
  outcome: inactive
[3]
  outcome: inactive
[6]
  outcome: inactive
[4]
  AC50: 38.1 µM (active)

## CON=C(C(=O)OC)c1ccccc1CON=C(C)c1cccc(C(F)(F)F)c1
[7]
  outcome: inactive
[8]
  outcome: inactive
[9]
  outcome: inactive
[4]
  AC50: 7.03 µM (active)
[5]
  AC50: 0.183 µM (active)

## COc1ccc(C(=CC(=O)N2CCOCC2)c2ccc(Cl)cc2)cc1OC
[1]
  AC50: 3.21 µM (active)
[2]
  outcome: inactive
[3]
  AC50: 2.52 µM (active)
[6]
  outcome: inactive

## CCNc1nc(Cl)nc(NC(C)(C)C#N)n1
[7]
  outcome: inactive
[8]
  outcome: inactive
[9]
  outcome: inactive

## CCCOc1nn(C(=O)NS(=O)(=O)c2ccccc2C(=O)OC)c(=O)n1C
[1]
  outcome: inactive
[2]
  outcome: inactive
[3]
  outcome: inactive
[6]
  outcome: inactive

## Nc1c(Cl)cc([N+](=O)[O-])cc1Cl
[1]
  AC50: 41.7 µM (active)
[2]
  outcome: inactive
[3]
  outcome: inactive
[6]
  outcome: inactive
[5]
  outcome: inactive

## CN(C)[C@@H]1C(=O)C(C(N)=O)=C(O)[C@@]2(O)C(=O)C3=C(O)c4c(O)cccc4[C@@](C)(O)[C@H]3[C@H](O)[C@@H]12
DIO1 (gene 1733)
  AC50: 29.8 µM (active) and 15.9 µM (active) and 27.1 µM (active)
[4]
  outcome: inactive
[5]
  outcome: inactive
